# According to ChEMBL document CHEMBL1961873, “Compounds: GSK PKIS; Assays: Nanosyn kinase panel” (2012):
# How the values were obtained:
# [1] = molecular target: Tyrosine-protein kinase CSK (Homo sapiens) (UniProt P41240); conditions: at 1 µM;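 note: each value is an averaged inhibition reading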
# [2] = molecular target: T1, Discoidin domain-containing receptor 2 (Homo sapiens) (UniProt Q16832); conditions: at 0.1 µM
# T1 sequence (whole entry): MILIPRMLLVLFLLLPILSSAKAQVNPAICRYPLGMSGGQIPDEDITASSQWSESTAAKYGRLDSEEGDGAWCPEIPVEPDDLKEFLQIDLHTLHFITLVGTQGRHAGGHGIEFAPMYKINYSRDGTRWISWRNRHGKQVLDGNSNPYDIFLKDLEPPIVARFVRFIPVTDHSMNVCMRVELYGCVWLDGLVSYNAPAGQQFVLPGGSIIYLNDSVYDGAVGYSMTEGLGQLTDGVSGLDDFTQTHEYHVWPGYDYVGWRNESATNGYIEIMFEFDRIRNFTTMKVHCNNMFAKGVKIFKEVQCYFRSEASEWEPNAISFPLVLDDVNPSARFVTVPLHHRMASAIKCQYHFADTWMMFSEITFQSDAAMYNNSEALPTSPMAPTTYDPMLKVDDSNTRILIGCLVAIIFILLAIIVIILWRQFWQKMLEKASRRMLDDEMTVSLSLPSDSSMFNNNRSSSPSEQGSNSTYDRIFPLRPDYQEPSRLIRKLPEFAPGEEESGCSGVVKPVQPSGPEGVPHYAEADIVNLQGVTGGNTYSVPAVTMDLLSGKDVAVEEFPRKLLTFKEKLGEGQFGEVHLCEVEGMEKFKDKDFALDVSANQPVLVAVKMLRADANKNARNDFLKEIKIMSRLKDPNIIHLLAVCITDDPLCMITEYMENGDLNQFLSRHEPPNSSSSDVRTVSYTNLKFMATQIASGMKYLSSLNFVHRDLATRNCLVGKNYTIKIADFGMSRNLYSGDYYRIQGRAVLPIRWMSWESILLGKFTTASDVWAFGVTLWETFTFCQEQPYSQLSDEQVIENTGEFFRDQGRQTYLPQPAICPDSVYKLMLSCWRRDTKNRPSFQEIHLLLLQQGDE
# [3] = molecular target: T1, Discoidin domain-containing receptor 2 (Homo sapiens); conditions: at 1 µM
# [4] = molecular target: Epidermal growth factor receptor (Homo sapiens) (UniProt P00533); conditions: at 0.1 µM
# [5] = molecular target: Epidermal growth factor receptor (Homo sapiens) (UniProt P00533); conditions: at 1 µM
# [6] = tested on: Epidermal growth factor receptor (Homo sapiens), P00533 [L858R]; conditions: at 0.1 µM
# Sequence of Epidermal growth factor receptor (Homo sapiens), P00533 [L858R] (P00533 whole entry L858R): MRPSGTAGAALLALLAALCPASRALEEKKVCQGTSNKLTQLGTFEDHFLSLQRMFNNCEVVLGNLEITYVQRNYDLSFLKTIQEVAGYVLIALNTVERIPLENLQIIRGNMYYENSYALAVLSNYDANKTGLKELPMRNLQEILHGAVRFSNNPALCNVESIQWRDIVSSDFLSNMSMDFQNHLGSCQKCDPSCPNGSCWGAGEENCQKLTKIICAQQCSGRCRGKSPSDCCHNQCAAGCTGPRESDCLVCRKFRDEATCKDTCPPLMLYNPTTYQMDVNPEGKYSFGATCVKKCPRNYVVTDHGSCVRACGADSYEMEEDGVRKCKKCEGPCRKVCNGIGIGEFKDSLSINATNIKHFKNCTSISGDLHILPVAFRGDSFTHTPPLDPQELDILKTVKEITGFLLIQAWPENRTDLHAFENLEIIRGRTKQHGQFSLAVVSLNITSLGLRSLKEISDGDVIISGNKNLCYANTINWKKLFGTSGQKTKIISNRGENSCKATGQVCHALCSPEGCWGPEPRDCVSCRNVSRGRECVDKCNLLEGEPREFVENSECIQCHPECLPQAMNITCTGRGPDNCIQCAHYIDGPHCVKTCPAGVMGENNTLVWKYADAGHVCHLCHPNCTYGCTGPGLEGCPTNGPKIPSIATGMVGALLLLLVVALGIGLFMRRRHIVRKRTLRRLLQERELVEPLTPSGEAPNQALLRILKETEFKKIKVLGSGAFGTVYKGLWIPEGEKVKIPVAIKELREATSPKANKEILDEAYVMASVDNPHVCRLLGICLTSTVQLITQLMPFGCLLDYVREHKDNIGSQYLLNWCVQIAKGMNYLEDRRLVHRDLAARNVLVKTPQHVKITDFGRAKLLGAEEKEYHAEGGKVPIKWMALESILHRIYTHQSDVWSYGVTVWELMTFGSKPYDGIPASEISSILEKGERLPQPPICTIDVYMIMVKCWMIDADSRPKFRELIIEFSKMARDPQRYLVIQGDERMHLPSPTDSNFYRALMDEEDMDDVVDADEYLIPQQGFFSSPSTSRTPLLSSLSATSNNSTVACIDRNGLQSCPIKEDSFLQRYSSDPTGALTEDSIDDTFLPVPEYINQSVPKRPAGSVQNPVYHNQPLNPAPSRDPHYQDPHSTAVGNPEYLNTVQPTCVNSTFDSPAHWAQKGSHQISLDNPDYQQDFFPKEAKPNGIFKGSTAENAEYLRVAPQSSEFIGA
# [7] = tested on: Epidermal growth factor receptor (Homo sapiens), P00533 [L858R]; conditions: at 1 µM
# [8] = tested on: Epidermal growth factor receptor (Homo sapiens), P00533 [L861Q]; conditions: at 0.1 µM
# Sequence of Epidermal growth factor receptor (Homo sapiens), P00533 [L861Q] (P00533 whole entry L861Q): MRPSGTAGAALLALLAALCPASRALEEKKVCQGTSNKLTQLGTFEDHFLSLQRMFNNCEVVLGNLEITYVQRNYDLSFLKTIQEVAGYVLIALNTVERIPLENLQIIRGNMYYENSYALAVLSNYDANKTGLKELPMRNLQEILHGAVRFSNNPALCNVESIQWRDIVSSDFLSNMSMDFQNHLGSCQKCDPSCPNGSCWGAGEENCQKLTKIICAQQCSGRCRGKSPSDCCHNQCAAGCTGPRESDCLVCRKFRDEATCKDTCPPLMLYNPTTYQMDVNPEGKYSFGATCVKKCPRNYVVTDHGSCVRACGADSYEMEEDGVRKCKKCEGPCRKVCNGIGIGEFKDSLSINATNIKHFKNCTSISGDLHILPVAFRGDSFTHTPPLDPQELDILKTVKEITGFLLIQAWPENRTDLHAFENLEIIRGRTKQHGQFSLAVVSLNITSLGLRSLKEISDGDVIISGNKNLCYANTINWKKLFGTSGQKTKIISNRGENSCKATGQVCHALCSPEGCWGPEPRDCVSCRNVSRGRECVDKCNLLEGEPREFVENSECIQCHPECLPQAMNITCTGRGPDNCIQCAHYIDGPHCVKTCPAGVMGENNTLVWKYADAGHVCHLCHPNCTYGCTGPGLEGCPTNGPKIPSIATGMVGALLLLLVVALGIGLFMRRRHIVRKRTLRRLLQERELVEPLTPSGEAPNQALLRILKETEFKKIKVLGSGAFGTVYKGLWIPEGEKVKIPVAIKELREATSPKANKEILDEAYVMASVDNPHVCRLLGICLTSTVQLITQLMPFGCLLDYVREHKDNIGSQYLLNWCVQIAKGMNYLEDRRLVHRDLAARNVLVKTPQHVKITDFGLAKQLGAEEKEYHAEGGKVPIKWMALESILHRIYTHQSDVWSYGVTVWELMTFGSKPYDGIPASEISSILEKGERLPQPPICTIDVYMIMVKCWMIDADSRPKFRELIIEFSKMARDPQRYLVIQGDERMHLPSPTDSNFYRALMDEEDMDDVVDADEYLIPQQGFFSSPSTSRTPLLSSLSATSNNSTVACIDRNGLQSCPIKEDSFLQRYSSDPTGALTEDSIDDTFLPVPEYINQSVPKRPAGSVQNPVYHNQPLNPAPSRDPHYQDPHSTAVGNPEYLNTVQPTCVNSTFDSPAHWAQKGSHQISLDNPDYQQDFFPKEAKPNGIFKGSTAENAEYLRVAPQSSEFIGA
# [9] = tested on: Epidermal growth factor receptor (Homo sapiens), P00533 [L861Q]; conditions: at 1 µM
# [10] = tested on: Epidermal growth factor receptor (Homo sapiens), P00533 [T790M]; conditions: at 0.1 µM
# Sequence of Epidermal growth factor receptor (Homo sapiens), P00533 [T790M] (P00533 whole entry T790M): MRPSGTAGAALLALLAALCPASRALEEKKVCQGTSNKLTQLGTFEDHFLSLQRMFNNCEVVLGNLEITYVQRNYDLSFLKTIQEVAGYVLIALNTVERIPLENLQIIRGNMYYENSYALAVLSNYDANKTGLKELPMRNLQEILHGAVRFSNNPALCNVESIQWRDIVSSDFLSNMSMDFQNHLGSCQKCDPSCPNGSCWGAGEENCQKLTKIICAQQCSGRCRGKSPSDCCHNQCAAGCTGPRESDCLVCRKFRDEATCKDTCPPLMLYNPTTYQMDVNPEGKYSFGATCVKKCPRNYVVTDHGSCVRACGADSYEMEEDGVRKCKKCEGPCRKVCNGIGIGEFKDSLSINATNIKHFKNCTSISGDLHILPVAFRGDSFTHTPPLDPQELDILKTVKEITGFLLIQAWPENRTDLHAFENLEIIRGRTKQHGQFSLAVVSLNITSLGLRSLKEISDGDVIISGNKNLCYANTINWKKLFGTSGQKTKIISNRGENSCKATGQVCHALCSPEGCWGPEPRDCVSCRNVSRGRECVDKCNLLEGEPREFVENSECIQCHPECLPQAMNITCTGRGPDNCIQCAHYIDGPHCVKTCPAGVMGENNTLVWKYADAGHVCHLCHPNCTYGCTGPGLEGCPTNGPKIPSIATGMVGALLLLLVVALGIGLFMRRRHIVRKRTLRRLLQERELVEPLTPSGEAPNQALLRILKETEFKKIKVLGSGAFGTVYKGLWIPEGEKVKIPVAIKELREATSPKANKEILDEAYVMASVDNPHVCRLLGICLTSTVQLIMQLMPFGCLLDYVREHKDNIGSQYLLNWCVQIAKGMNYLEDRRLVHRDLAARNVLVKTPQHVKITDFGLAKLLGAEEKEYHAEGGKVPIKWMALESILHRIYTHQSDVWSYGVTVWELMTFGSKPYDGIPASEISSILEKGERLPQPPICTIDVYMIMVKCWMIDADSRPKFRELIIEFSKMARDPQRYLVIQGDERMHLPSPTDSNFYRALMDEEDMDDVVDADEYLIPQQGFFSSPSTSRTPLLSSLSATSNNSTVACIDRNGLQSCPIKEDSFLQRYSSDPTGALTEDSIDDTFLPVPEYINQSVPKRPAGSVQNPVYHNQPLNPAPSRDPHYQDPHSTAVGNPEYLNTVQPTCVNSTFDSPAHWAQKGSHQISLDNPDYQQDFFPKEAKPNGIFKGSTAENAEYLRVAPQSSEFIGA
# [11] = tested on: Epidermal growth factor receptor (Homo sapiens), P00533 [T790M]; conditions: at 1 µM
# [12] = tested on: Epidermal growth factor receptor (Homo sapiens), P00533 [L858R,T790M]; conditions: at 0.1 µM
# Sequence of Epidermal growth factor receptor (Homo sapiens), P00533 [L858R,T790M] (P00533 whole entry T790M/L858R, looked up): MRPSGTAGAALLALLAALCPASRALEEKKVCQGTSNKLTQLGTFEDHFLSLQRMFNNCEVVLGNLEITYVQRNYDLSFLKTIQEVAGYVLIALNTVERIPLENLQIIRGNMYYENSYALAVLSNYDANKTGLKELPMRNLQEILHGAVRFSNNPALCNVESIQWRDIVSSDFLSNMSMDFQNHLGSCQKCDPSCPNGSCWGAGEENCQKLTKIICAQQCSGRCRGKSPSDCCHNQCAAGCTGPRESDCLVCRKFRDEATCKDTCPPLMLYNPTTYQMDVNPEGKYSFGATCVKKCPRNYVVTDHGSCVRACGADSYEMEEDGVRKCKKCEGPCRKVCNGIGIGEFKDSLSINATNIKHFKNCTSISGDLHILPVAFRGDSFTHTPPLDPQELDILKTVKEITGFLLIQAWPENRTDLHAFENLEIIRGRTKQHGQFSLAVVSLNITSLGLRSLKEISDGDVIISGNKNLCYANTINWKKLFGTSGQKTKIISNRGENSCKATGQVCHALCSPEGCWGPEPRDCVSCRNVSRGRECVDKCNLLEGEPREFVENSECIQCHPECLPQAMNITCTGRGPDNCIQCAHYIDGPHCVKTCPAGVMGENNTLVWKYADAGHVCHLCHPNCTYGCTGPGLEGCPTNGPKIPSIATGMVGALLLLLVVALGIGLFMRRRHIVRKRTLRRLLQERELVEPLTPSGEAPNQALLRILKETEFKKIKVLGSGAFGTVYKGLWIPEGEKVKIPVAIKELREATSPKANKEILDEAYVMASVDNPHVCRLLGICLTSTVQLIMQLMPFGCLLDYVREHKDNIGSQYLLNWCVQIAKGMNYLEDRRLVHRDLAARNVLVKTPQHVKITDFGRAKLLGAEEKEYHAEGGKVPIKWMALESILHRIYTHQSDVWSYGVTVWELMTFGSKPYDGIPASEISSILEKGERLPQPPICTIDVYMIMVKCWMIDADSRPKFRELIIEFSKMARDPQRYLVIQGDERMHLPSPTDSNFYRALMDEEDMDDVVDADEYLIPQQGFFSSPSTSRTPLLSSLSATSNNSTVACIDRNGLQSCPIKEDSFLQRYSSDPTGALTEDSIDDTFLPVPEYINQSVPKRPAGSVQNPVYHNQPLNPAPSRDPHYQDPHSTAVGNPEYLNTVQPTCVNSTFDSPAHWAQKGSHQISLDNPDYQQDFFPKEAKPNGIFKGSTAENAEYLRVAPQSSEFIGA
# [13] = tested on: Epidermal growth factor receptor (Homo sapiens), P00533 [L858R,T790M]; conditions: at 1 µM
# [14] = molecular target: Ephrin type-A receptor 2 (Homo sapiens) (UniProt P29317); conditions: at 0.1 µM
# [15] = molecular target: Ephrin type-A receptor 2 (Homo sapiens) (UniProt P29317); conditions: at 1 µM
# [16] = molecular target: T2, Ephrin type-A receptor 3 (Homo sapiens) (UniProt P29320); conditions: at 0.1 µM
# T2 sequence (whole entry): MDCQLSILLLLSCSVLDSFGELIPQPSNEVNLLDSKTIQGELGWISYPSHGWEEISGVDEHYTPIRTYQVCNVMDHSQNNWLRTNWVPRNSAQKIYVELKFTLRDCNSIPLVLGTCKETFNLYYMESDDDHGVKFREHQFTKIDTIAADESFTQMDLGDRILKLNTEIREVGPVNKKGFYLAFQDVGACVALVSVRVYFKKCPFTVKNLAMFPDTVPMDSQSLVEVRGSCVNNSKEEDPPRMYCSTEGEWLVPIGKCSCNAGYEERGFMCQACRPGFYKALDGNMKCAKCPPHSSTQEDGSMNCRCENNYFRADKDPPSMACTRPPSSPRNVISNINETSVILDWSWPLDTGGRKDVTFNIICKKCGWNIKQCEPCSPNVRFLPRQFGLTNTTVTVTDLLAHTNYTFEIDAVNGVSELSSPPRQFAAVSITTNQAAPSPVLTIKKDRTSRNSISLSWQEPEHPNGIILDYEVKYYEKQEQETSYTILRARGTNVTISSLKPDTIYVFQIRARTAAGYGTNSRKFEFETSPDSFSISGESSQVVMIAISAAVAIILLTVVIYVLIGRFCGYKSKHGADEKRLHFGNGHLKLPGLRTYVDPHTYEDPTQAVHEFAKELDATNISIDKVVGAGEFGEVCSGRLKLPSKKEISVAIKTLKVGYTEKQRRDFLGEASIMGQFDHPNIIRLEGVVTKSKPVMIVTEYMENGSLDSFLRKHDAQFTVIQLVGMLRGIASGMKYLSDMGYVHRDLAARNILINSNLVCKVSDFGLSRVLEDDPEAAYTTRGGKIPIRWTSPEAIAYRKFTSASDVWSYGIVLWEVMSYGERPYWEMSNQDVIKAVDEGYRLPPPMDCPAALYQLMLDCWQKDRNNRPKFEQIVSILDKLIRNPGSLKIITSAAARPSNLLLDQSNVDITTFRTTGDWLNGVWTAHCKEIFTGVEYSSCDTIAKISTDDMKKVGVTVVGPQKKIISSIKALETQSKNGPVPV
# [17] = molecular target: T2, Ephrin type-A receptor 3 (Homo sapiens); conditions: at 1 µM
# [18] = molecular target: Ephrin type-A receptor 4 (Homo sapiens) (UniProt P54764); conditions: at 0.1 µM
# [19] = molecular target: Ephrin type-A receptor 4 (Homo sapiens) (UniProt P54764); conditions: at 1 µM
# [20] = molecular target: T3, Ephrin type-B receptor 2 (Homo sapiens) (UniProt P29323); conditions: at 0.1 µM;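 note: reported as mean inhibition of EPHB2, from the GSK PKIS dataset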
# T3 sequence (whole entry): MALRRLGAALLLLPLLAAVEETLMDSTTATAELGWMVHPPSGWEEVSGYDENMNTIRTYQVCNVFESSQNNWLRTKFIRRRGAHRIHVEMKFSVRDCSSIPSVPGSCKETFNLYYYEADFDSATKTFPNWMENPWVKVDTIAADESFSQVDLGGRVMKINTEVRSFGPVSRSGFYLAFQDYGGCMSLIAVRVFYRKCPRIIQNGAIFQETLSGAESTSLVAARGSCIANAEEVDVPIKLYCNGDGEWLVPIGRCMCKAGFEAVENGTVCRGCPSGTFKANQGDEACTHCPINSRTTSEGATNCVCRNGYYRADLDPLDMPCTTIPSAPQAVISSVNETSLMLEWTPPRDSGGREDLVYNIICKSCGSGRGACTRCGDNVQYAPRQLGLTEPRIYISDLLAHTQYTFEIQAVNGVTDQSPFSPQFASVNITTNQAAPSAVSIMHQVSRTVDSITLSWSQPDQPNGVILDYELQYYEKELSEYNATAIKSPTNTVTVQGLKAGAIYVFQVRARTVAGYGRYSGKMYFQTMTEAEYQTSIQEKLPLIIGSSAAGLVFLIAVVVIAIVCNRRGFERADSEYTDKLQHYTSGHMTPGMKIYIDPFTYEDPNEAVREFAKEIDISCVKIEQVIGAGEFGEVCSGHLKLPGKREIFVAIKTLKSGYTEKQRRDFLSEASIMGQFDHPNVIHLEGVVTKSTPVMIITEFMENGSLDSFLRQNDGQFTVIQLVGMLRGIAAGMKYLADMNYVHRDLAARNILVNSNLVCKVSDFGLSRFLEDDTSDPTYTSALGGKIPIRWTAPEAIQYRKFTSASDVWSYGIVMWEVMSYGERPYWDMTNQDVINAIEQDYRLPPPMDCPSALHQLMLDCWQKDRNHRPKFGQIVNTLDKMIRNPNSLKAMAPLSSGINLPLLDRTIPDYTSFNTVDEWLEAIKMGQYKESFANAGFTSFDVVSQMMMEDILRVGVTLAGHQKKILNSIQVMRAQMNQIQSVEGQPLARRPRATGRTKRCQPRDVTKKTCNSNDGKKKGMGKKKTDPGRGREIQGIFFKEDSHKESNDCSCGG
SMILES,inhibition [1],inhibition [2],inhibition [3],inhibition [4],inhibition [5],inhibition [6],inhibition [7],inhibition [8],inhibition [9],inhibition [10],inhibition [11],inhibition [12],inhibition [13],inhibition [14],inhibition [15],inhibition [16],inhibition [17],inhibition [18],inhibition [19],inhibition [20]
CCN(CC)Cc1ccc(Nc2nccc(-c3cnn4ncccc34)n2)cc1,8.18%,1.64%,4.24%,-1.99%,-1.76%,-0.85%,-1.39%,1.51%,1.54%,0.54%,1.33%,0.05%,4.64%,-3.31%,-5.2%,-1.76%,0.69%,6.79%,15.2%,8.25%
Nc1nccc(-c2c(-c3ccc(F)cc3)ncn2C2CCC(O)CC2)n1 (centres undefined),-0.86%,-0.26%,13.3%,4.04%,35.7%,18.4%,76.8%,4.44%,33.2%,-1.86%,0.86%,1.94%,15.4%,0.36%,2.11%,-4.93%,-1.48%,-4.75%,14.5%,7.37%
COc1cc2ncn(-c3cc(OCCc4ccccc4)c(C(N)=O)s3)c2cc1OC,2.94%,0.75%,2.48%,7.08%,7.65%,2.45%,9.43%,0.8%,0.3%,0.19%,0.49%,0.55%,4.9%,1.97%,0.66%,3.06%,4.07%,4.63%,3.61%,3.87%
CCS(=O)(=O)c1ccc(OC)c(Nc2ncc(-c3cccc(-c4ccccc4F)c3)o2)c1,4.82%,4.99%,30.8%,4.07%,23.3%,14.1%,62.1%,4.78%,24.4%,-1.94%,0.84%,3.32%,5.25%,-1.44%,-0.56%,-1.38%,4.18%,2.37%,2.94%,5.91%
CCS(=O)(=O)c1ccc(OC)c(Nc2ncc(-c3ccccc3Cl)o2)c1,1.96%,3.73%,8.46%,-0.49%,0.66%,-1.25%,7.46%,2.33%,1.22%,1.78%,3.29%,-1.69%,-0.03%,1.32%,1.73%,5.46%,4.36%,5.58%,9.33%,4.99%
O=C(Nc1n[nH]c2cc(-c3cc(F)ccc3F)ccc12)C1CC1,2.29%,2.61%,4.77%,1.18%,2.02%,1.19%,3.64%,2.35%,-0.56%,0.87%,1.25%,3.1%,2.41%,-2.28%,-0.08%,1.66%,4.19%,5.23%,3.94%,6.32%
O=C1Nc2ccccc2/C1=C/Nc1ccc(-n2cncn2)cc1,7.33%,-0.37%,0.37%,4.22%,4.08%,2.81%,4.05%,3.11%,4.38%,2.21%,4.3%,2.89%,1.3%,1.55%,1.91%,2.74%,4.04%,4.98%,12.3%,3.5%
CCc1ccc(Oc2nccc(-c3c(-c4ccc(F)cc4)ncn3C3CCNCC3)n2)cc1,10.3%,1.91%,3.52%,2.21%,7.66%,3.05%,15.9%,1.97%,5.92%,0.57%,4.64%,0.15%,8.07%,0.72%,-0.17%,4.68%,4.67%,9.41%,10.6%,4.76%
CCc1cccc(CC)c1/C=C/c1cncc(C(=O)NC)c1,0.54%,1.3%,6.62%,3.24%,6.32%,4.88%,3.92%,1.32%,2.46%,2.4%,-0.11%,1.59%,4.31%,3.59%,2.3%,2.96%,2.85%,5.38%,5.6%,7.22%
O=C(Nc1n[nH]c2cc(-c3ccccc3)ccc12)C1CC1,4.74%,1.43%,5.94%,3.06%,6.49%,2.84%,5.13%,4.05%,0.82%,2.65%,4.64%,2.81%,3.37%,1.75%,3.8%,5.17%,6.3%,6.13%,18.9%,6.68%
Cc1nnc(-c2ccc(C)c(-c3ccc(C(=O)NCc4ccc(Cl)cc4)cc3)c2)o1,5.62%,0.22%,-0.21%,-3.58%,-0.27%,1.36%,2.71%,2.71%,1.09%,0.7%,3.59%,1.86%,2.04%,-3.78%,-3.32%,-0.26%,-1.93%,6.29%,5.1%,2.73%
O=C(Nc1ccc(Oc2ccc3[nH]c(NC(=O)c4ccccc4)nc3c2)cc1)Nc1cc(C(F)(F)F)ccc1F,11.7%,24.4%,78.7%,-0.35%,1.11%,7.18%,6.93%,2.47%,3.54%,2.22%,5.49%,1.07%,2.34%,2.75%,26%,4.22%,8.94%,13.4%,64.2%,13.7%
NC(=O)c1ccc(Oc2nccc(-c3c(-c4ccc(F)cc4)ncn3C3CCNCC3)n2)cc1,4.26%,0.13%,0.3%,0.48%,1.21%,3.13%,2.9%,2.71%,5.43%,2.31%,4.36%,3.71%,1.81%,2.58%,1.73%,2.37%,5.3%,8.5%,11%,8.08%
c1ccc(-c2n[nH]cc2-c2ccnc(-c3ccc(OCCN4CCOCC4)cc3)c2)nc1,-4.36%,7.59%,7.75%,3.33%,6.67%,-2.03%,-1.71%,-0.15%,-2.39%,-0.02%,-0.63%,1.82%,-2.02%,4.75%,2.42%,-1.39%,-0.22%,-5.11%,-9.05%,0.38%
Cc1ccc(C(=O)NC(C)C)cc1-c1ccc(C(=O)NCC2CC2)cc1,,-0.36%,0.09%,0.3%,1.34%,-1.62%,-1.21%,-0.86%,-2.64%,-0.77%,-3.61%,-2.78%,-0.98%,-1.78%,-2.07%,-7.27%,-6.99%,-6.17%,-6.72%,-9.67%
